Bioassay records (PubChem)
This is a sample that favours compounds with a hit; in the whole collection about 7.9% have one here.
SW480 rerep: DNA re-replication induction in SW480 cells; SW480 DNA re-replication, Hoechst DNA content imaging, 48 h; Potency, µM (series often up to 46.1 µM), inactives show at the highest dose re-replication activation, usual class: activators; 340,000 compounds, 1.8% hits; also: % of control where 0% means no effect; nearly all actives have a fitted effect of over 55% in size
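First, 250 cells per well were seeded. Next, compound or vehicle (23 nL) was pinned in, plates sat 48 hr at 37 C. Finally Hoechst was added for 40 min before fluorescence scanning.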
HT1080NT lethal: kills 2HG-producing HT-1080-NT fibrosarcoma cells; AID 686970; 360,000 compounds, 1.6% hits; HT-1080-NT fibrosarcoma viability, CellTiter-Glo ATP luminescence, 48 h; Potency, µM (series often up to 46.1 µM), without a hit: top-dose activity, negative = less viability, most hits filed as cytotoxic;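 also: NT is the 2HG producing partner of a matched IDH1 knockdown line; 0% = DMSO-treated cells and -100% = media-only wells without cells; nearly all actives have a fitted effect of over 55% in size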
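Viability of the 2HG-overproducing fibrosarcoma line after 48 hours of compound exposure at 37 degrees C was determined by luminescence with CellTiter-Glo, and concentration-effect curves were then fitted and categorized.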
MCF10A rereplic: induces DNA re-replication in MCF 10a normal breast cells; MCF 10A DNA re-replication, Hoechst nuclear intensity, 48 h; Potency, µM (titrated, usually from 46.1 µM), for the others: at the top dose activity, positive = re-replication, actives largely listed as activators; 350,000 compounds, 2.9% hits; also: % of control where 0% means no effect; nearly all actives have a fitted effect of over 50% in size
HT1080 IDH1KD tx: kills HT-1080 cells with IDH1 knockdown; HT-1080 IDH1 knockdown viability, ATP luminescence, 48 h; Potency, µM (series often up to 46.1 µM), without a hit: at the highest dose activity, negative = toxicity, most hits filed as cytotoxic; 360,000 compounds, 2% hits;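 also: 0% = DMSO wells and -100% = cell-free medium wells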
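% activity derives from luminescence (CellTiter-Glo), normalised to DMSO and no-cell wells. HT-1080-IDH1KD cells, 750/well, had 48 h compound exposure at 37 °C.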
KB-V1 MDR tox: kills drug-selected multidrug resistant KB-V1 cells; AID 1347076; 400,000 compounds, 3.4% hits; Potency, µM (series often up to 46.1 µM), actives largely listed as cytotoxic; KB-V1 MDR cells viability, CellTiter-Glo, 72 h; also: % is scaled to controls: 0 for no effect and ±100 for the full control effect; nearly all actives have a fitted effect of over 60% in size
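KB-V1, DMEM (no phenol red) + 10% FBS; cpd pin-transferred, titration series; 72 h, 37 degrees C; CellTiter-Glo, luminescence. Data normalized, curve-fit.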
KB-3-1 tox: kills parental KB-3-1 adenocarcinoma cells. KB-3-1 viability, CellTiter-Glo ATP luminescence, 72 h. Potency, µM (series often up to 46.1 µM), usual class: cytotoxic. 400,000 compounds, 1.4% hits; also: % is scaled to controls: 0 for no effect and ±100 for the full control effect; nearly all actives have a fitted effect of over 60% in size
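72 h, 37 °C compound treatment of KB-3-1 parental cells; CellTiter-Glo added, 10 min, luminescence read. Data corrected against DMSO-only plates and normalized before curve fitting.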
The depositor's hits bear a star; i = inactive; ? = inconclusive; . = no result given; [ ] = another dose, or the depositor's remark. Calls follow the shape of the dose curve; as a rule, active = well fitted curve in the direction sought with a large enough effect; inconclusive = small, poorly fitted or top-dose-only effect, or another doubt; inactive = no such curve, though single readings can be large; an effect the other way counts as inactive or inconclusive. Potency is read from the fitted curve at half-maximal effect.

SMILES | SW480 rerep | HT1080NT lethal | MCF10A rereplic | HT1080 IDH1KD tx | KB-V1 MDR tox | KB-3-1 tox
COc1ccc(NC(=O)C2CCCN(C(=O)NC3CCCCC3)C2)cc1OC (stereo unspecified) | 1% | 1% | 2% | 10% | 15µM* | i
CCOC(=O)c1cnc2c(-c3ccccc3)cnn2c1C | -8% | 27% | 0% | ? | i | i
Cc1ccc(CN2CCSc3ccc(C(=O)NCCCN4CCOCC4)cc32)cc1 | -3% | -12% | ? | ? | i | i
Cc1c(Cl)sn(-c2ccc(Cl)cc2)c1=O | 1.8µM* | 26µM* | 3.3µM* | 2.6µM* | ? | 16µM*
COc1ccccc1Cc1c(-c2ccco2)nc2c(C)cc(Br)cn12 | . | 3.3µM* | . | 3.7µM* | ? | ?
Cc1ccc(-c2csc(NC(=O)C[n+]3cc(-c4ccccc4)n4c3CCC4)n2)cc1 | ? | -23% | 11% | ? | i | ?
N#CC1=C(N)S[C@H](C(=O)C23CC4CC(CC(C4)C2)C3)[C@H]1c1ccncc1 | ? | 23µM* | ? | ? | i | i
CC1(C)Cc2c(sc3nc[nH]c(=O)c23)CO1 | 5.2µM* | 15% | -10% | 2% | i | i
O=C(CNC(=O)c1ccco1)NCC(c1ccco1)N1CCCCC1 (stereo unspecified) | -29% | -5%[9.24 µM] | 2% | 6% | i | i
Cc1ccccc1CNc1ncnc2cc(Cl)ccc12 | -2% | ? | -16% | ? | i | i
CC(=O)Nc1ccc(OCC(O)CN2CCN(c3ccc(C)c(Cl)c3)CC2)cc1 (stereo unspecified) | -11% | -21% | -5% | -14% | i | i
Cc1ccc(NC(=O)Cn2c(=O)oc3cc(S(=O)(=O)N4CCC(C)CC4)ccc32)cc1C | ? | ? | 21µM* | ? | ? | ?
Brc1ccc(-c2nnc3sc(CN4CCCCC4)cn23)cc1 | . | . | . | . | i | i
COC(=O)c1ccc(C(NC(=O)OCc2ccccc2)/C(F)=C/[C@@H](C)C(=O)NCc2ccc(-c3ccccc3)cc2)cc1 (stereo partly specified) | 0% | -9% | ? | 9% | i | i
CCOc1ccccc1NC(=O)c1sc2nc(-c3ccc(OC)cc3)ccc2c1N | . | . | . | . | ? | i
Cc1ccc(N2CCN(Cc3nnc(-c4ccccc4F)o3)CC2)c(C)c1 | . | . | . | . | i | i
Cc1c(-c2ccc(Cl)cc2)oc(=O)c2c(N)n(-c3ccccc3)nc12 | 0% | 0% | ? | -17% | 21µM* | ?
COc1ccc([C@H]2CC(=O)C=C(c3ccc(Cl)cc3C)C2)cc1 | ? | 5% | 18µM* | 0% | ? | ?
O=C(NCCc1csc(-c2cccc(F)c2)n1)C(=O)Nc1cc(F)ccc1F | . | . | . | . | i | i
COC(=O)c1ccccc1NC(=O)c1ccc(-c2nc(COc3ccccc3)c(C)o2)cc1 | . | . | . | . | i | i
O=C(NC(=S)Nc1ccc(Cl)cn1)C(c1ccccc1)c1ccccc1 | ? | 2% | 15µM* | 6% | ? | 18µM*
O=[N+]([O-])c1cc(S(=O)(=O)NCCCN2CCOCC2)ccc1Cl | ? | 0% | 16µM* | -4% | i | i
CSc1ccc(S(=O)(=O)NCC(=O)OCC(=O)N(C)CC(=O)Nc2ccc(F)cc2)cc1[N+](=O)[O-] | 3% | 4% | 4% | 1% | i | i
COC(=O)C[C@H]1CC[C@H](NC(=O)Nc2ccccc2)[C@@H](CO)O1 | . | 12% | . | 11% | i | i
O=C(NCc1ccco1)C(c1ccccc1)N(CC1CCCO1)C(=O)Cn1nnc2ccccc21 (stereo unspecified) | ? | -4% | -4% | 0% | 21µM* | i
SMILES | SW480 rerep | HT1080NT lethal | MCF10A rereplic | HT1080 IDH1KD tx | KB-V1 MDR tox | KB-3-1 tox
CCc1ccc(S(=O)(=O)c2cn(Cc3ccccc3F)c3cc(OC)c(OC)cc3c2=O)cc1 | . | . | . | . | i | i
Cn1c(=O)n(C)c2cc(NS(=O)(=O)c3ccc(Cl)cc3)c(NCc3ccccc3)cc21 | . | . | . | . | i | ?
O=C(NC1CCCCC1)C(c1cccnc1)N(C(=O)CCl)c1cccc(Cl)c1 (stereo unspecified) | 4.1µM* | 5.2µM* | 13µM* | 1.8µM* | 21µM* | 23µM*
CC1C/C(=C/c2cccs2)C(=O)/C(=C/c2cccs2)C1 (stereo unspecified) | ? | -7% | 2% | -6% | ? | i
CCCCN(CC(=O)NC1CCCC1)C(=O)C(=O)Nc1ccc2c(c1)OCCO2 | -4% | 15% | -4% | 16% | i | i
CC(C)Oc1ccc(CN2CCC2(C)C(=O)Nc2ccc3c(c2)OCO3)cc1 (stereo unspecified) | . | -20% | . | -19% | 18µM* | ?
Cc1ccccc1CN1CCc2nc(Nc3ccc4c(c3)OCCO4)ncc2C1 | . | . | . | . | i | ?
COc1ccc(/C(N)=N/OC(=O)c2c(-c3ccccc3Cl)noc2C)cc1OC | ? | ? | ? | 16µM* | ? | ?
CCN1CCN(CCCNC(=O)c2ccc3c(c2)N(Cc2ccc(C)cc2)CCS3)CC1 | 15µM* | ? | 15% | ? | i | ?
O=S(=O)(c1ccc(Oc2ccc(Br)cc2)cc1)N1CCOCC1 | -4% | -18% | 1% | -7%[9.24 µM] | 12µM* | i
COC(=O)c1cc(OC)c(OC)cc1NC(=O)c1c(-c2ccccc2Cl)noc1C | ? | 2% | 27% | 2% | 3.3µM* | ?
CCOc1cc(Br)cc(C2NC(=O)c3c(sc4c3CCN(C)C4)N2)c1O (stereo unspecified) | . | . | . | . | ? | i
CC(=O)c1c(C)oc2c1C(=O)c1ccccc1C2=O | 7.3µM* | -1% | 22% | -5% | 6.5µM* | ?
COc1ccc(OC)c(-n2nnnc2SCC(=O)Nc2ccccc2OC)c1 | 29% | -8% | -3% | -18% | i | i
CC[N+](C)(C)c1ccc(/C=C/c2ccc3ccccc3n2)cc1 | . | . | . | . | i | 2.9µM*
Cc1ccc(C)c(N2CCN(C(=O)c3ccc4c(c3)c(C)c(C)n4C)CC2)c1 | ? | ? | 5.2µM* | ? | i | ?
Cc1ccc(SCCSc2nc(N)cc(=O)[nH]2)cc1 | -3% | -4% | 17% | -3% | 8.2µM* | i
COc1ccc(CN(C(C)=O)c2ccccc2C(=O)O)cc1 | 2% | 10% | 5% | 17% | i | i
